{"source": "PubChem BioAssay AID623995", "about": "(National Center for Advancing Translational Sciences (NCATS), 2012)", "note": "The other results are listed elsewhere or left out. Records with an inconclusive call do not appear. Unmarked numbers belong to inactive results. Activity calls are given as the source filed them. The call rests on the fitted dose curve; in most records, active means well fitted inhibition curve with a large enough effect; inconclusive means small, poorly fitted or top-dose-only effect; inactive means no such curve, though single readings can be large or run the other way. Potency means the concentration at half of the fitted maximal effect.", "data": [{"target": "Isocitrate dehydrogenase [NADP] cytoplasmic (Homo sapiens) (UniProt O75874)", "sequence (O75874 whole entry, looked up)": "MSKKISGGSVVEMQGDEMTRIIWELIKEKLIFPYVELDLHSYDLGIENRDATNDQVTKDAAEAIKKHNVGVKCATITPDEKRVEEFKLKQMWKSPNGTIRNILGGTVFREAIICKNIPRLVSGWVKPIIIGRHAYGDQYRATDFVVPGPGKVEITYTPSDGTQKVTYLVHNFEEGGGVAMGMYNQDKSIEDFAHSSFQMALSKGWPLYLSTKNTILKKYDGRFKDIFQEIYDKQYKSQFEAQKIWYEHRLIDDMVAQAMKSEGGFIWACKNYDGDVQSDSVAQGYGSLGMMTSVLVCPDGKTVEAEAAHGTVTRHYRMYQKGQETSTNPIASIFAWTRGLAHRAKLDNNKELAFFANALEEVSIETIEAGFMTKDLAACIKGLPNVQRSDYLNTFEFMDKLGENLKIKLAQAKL", "assay": "qHTS for Inhibitors of mutant isocitrate dehydrogenase 1 (IDH1): Cherrypicks in WT IDH1; further: nearly all actives have a fitted effect of over 55% in size", "conditions": "WT IDH1 enzyme, NADPH diaphorase/resazurin fluorescence; series mostly up to 115 µM; activity change, negative = inhibition: at the top concentration", "text": "Unbiased genomic sequencing for 22 glioma genomes found recurrent mutation of isocitrate dehydrogenase 1 (IDH1) on chromosome 2q33-a gene encoding the cytosolic isoform of IIDH1associated with the tricarboxylic acid cycle (TCA) that catalyzes the oxidative decarboxylation of isocitrate, yielding alpha-ketoglutarate and CO2 via NADP+ to NADPH conversion. Subsequent studies confirmed the recurrent IDH mutations in up to 70% of secondary gliomas and in 10% of AML cases. […] This in effect defines IDH1 as an oncogene, and provides an extraordinary opportunity to discover chemical probes against mutant IDH1 that may translate into much needed new therapies for glioma and AML patients. QHTS-compatible fluorescent, enzymatic assay was developed to identify inhibitors of the IDH1 mutant (AID 602179). To identify selectivity of the identified inhibitors, a secondary enzymatic assay against the WT IDH1 was also developed. Inhibition of the WT IDH1 leads to a decrease in the amount of NADPH relative to a DMSO control and a concomitant decrease in the fluorescence of the diaphorase/resazurin enzyme product resorufin at 590 nm. Compounds were screened as a concentration-titration series that ranged from 115 uM to 0.20 uM. NIH Molecular Libraries Probe Production Network [MLPCN] NIH Chemical Genomics Center [NCGC] MLSCN Grant: R03 DA032129 PI Name: Dr. Lenny Dang\nEnzyme buffer was dispensed into black, solid 1536-well plates at 3 microL/well in 20 mM Tris buffer, pH 7.5, containing final concentrations of 10 mM MgCl2, 20 mM NaCl, 0.05% BSA, 2 mM b-ME and 0.65 nM WT IDH1. Then, 23 nL of compounds or DMSO were delivered to each well using a pin tool. The substrate and detection buffer (1 uL; 20 mM Tris buffer, pH 7.5, containing final concentrations of 10 mM MgCl2, 20 mM NaCl, 0.05% BSA, 0.06 mM NADP+, 0.53 uM diaphorase, 0.012 mM resazurin and 0.08 mM isocitrate) was added to start the enzymatic reaction. The fluorescence intensity was monitored in kinetic mode on a ViewLux plate reader at 598 nm for 10 minutes (Ex 525, EM 598, bodipy mirror, 0.5 sec exposure). The % Activity was determined from the corrected fluorescence values. As no specific WT IDH1 inhibitors have been identified in the literature, 1x (0.65 nM) and 0x WT IDH1 enzyme controls (untreated) were included to normalize % Activity of identified inhibitors; 0x enzyme values corresponded to 100% Activity (full inhibition), while 1x WT IDH1 enzyme values were used to normalize 0% Activity (no inhibition). Concentration-response curves were fitted to the signals arising from the resulting fluorescence. The concentration-response curves were then classified based on curve quality (r2), response magnitude and degree of measured activity, and compounds were subsequently categorized based on their curve class. […] Keywords: Isocitrate dehydrogenase, IDH1, IDH1 R132H, 2-HG, 2-hydroxyglutarate, AML, glioma, MLSMR, MLPCN, NIH Roadmap, qHTS, NCGC", "units": {"activity change, negative = inhibition": "%"}, "values": [{"compound": "COc1cc(/C=C2/C(=O)ON=C2C)ccc1OCc1ccccc1F", "activity change, negative = inhibition": 4.5}, {"compound": "CCCc1[nH]nc2c1C(c1ccc(OC)c(Cn3nc(C)c(Br)c3C)c1)C(C#N)=C(N)O2", "note": "(centres undefined)", "activity change, negative = inhibition": 15.8}, {"compound": "Cn1c(COc2ccc(Cl)cc2)nc2ccccc2c1=O", "activity change, negative = inhibition": -2.18}, {"compound": "Cc1ccc(Nc2nc(CSc3nnc(-c4ccncc4)n3-c3ccccc3C)cs2)cc1", "activity change, negative = inhibition": -9.79}, {"compound": "Cc1nc(C)c(C(=O)N(c2ccc(C)c(C)c2)C(C(=O)NCc2ccco2)c2ccccc2)s1", "note": "(centres undefined)", "activity change, negative = inhibition": -5.09}, {"compound": "Cc1nc(-c2ccc(Cl)cc2)sc1C(=O)CBr", "activity change, negative = inhibition": 7.04}, {"compound": "CCCCC(=O)NC(c1ccc(OC)c(OC)c1)c1ccc2cccnc2c1O", "note": "(centres undefined)", "activity change, negative = inhibition": -5.29}, {"compound": "COC(=O)c1cccc(N(C(=O)c2ccco2)C(C(=O)NC2CCCC2)c2ccco2)c1", "note": "(centres undefined)", "activity change, negative = inhibition": 4.88}, {"compound": "COc1ccc(/C=C2/SC(=O)N(CCCCCC(=O)Nc3ccccc3C(=O)O)C2=S)cc1", "Potency": "79.4 µM (active)"}, {"compound": "CC(C)(C)c1ccc(S(=O)(=O)Nc2ccc(O)c(Sc3nc4ccccc4s3)c2)cc1", "activity change, negative = inhibition": 11.2}, {"compound": "Cc1ccc2nc(N3C(=O)C(O)=C(C(=O)c4ccco4)C3c3cccc(O)c3)sc2c1", "note": "(centres undefined)", "activity change, negative = inhibition": -9.63}, {"compound": "Cc1cccc(N(C(=O)Cc2cccs2)C(C(=O)NC2CCCC2)c2ccsc2)c1", "note": "(centres undefined)", "activity change, negative = inhibition": -5.18}, {"compound": "COc1cc2c(-c3ccc4c(c3)OCO4)c(-c3ccsc3)oc(=O)c2cc1OC", "activity change, negative = inhibition": 2.94}, {"compound": "COc1ccc(/C=N/Nc2cc(N3CCOCC3)nc(C)n2)c(OC)c1", "activity change, negative = inhibition": 3.66}, {"compound": "CCCc1nc2c(c(=O)c3ccccc3n2C)c(=O)n1C1CCCCCC1", "activity change, negative = inhibition": 1.92}, {"compound": "CCOC(=O)c1oc2c(CN3CCN(CCO)CC3)c(O)c(CC)cc2c(=O)c1-c1nc2ccccc2s1", "activity change, negative = inhibition": 0.488}, {"compound": "CCCOc1ccc(C2c3c(-c4ccccc4O)n[nH]c3C(=O)N2Cc2cccnc2)cc1", "note": "(centres undefined)", "activity change, negative = inhibition": 2.01}, {"compound": "COc1ccc(C(C(=O)NC2CCCCC2)N(C(=O)c2snc(C(N)=O)c2N)c2ccccc2OC)cc1", "note": "(centres undefined)", "activity change, negative = inhibition": -5.01}, {"compound": "CCCNc1ncnc2c1c(-c1ccccc1)cn2-c1ccc(OCC)cc1", "activity change, negative = inhibition": -9.03}, {"compound": "CCC(C)(C)NC(=O)C(c1cccn1C)N(Cc1ccc(C)cc1)C(=O)Cn1nnc2ccccc21", "note": "(centres undefined)", "activity change, negative = inhibition": 4.89}, {"compound": "CC(C)Nc1nc(N(c2ccccc2)c2ccccc2)nc(-n2ccnc2)n1", "activity change, negative = inhibition": -7.64}, {"compound": "C(=N/Nc1cc(N2CCOCC2)nc(N2CCOCC2)n1)/c1ccccc1", "activity change, negative = inhibition": -2.88}, {"compound": "CCSc1nc2sc3c(c2c(=O)n1-c1ccc(C)cc1)CCN(C)C3", "activity change, negative = inhibition": -9.91}, {"compound": "COc1cc(/C=C2/SC(=S)N(Cc3ccccc3)C2=O)cc(OC)c1O", "activity change, negative = inhibition": -23.7}, {"compound": "CCOC(=O)c1ccc(N2C(=O)c3n[nH]c(-c4ccco4)c3C2c2ccc(O)cc2)cc1", "note": "(centres undefined)", "activity change, negative = inhibition": -10.9}, {"compound": "COc1ccc(C(CCN(Cc2ccc(OC)c(OC)c2)C(=O)CCl)c2ccccc2)cc1", "note": "(centres undefined)", "activity change, negative = inhibition": -5.8}, {"compound": "CC(C)N(C(=O)CSc1nc(COc2ccccc2)nc2ccccc12)C(C)C", "activity change, negative = inhibition": -3.75}, {"compound": "N#CC1=C(N)C(C#N)(C#N)[C@H](c2ccsc2)[C@H]2COCC=C12", "activity change, negative = inhibition": 130}, {"compound": "O=C1c2cccc3cccc(c23)C(=O)N1CCCCCc1n[nH]c(=S)o1", "activity change, negative = inhibition": 25.5}]}]}
